Seven compounds from PubChem BioAssay (NCI) can be followed below.

Holding throughout (experiment): NCI-60 one-dose screen, 48 h (100 = growth as untreated, 0 = no growth, -100 = all killed)
Settings in all cases: 10 µM unless noted

Assay [1] concerns HCT-15 colon.
The test system of assay [2] is HT29 colon.
The subject of assay [3] is SNB-75 CNS.
Assay [4] concerns SNB-19 CNS.
In assay [5] the test system is U251 CNS.
Assay [6] relates to PC-3 prostate.
Assay [7] concerns SK-MEL-5 melanoma.
The test system of assay [8] is UACC-62 melanoma.
Assay [9] deals with SK-MEL-28 melanoma.
In assay [10] the test system is SK-MEL-2 melanoma.
In assay [11] the test system is EKVX NSCLC.
For assay [12], the system named is SN12C renal.
Assay [13] concerns UO-31 renal.
In assay [14] the test system is TK-10 renal.
The subject of assay [15] is ACHN renal.
The test system of assay [16] is CAKI-1 renal.
For assay [17], the system named is A498 renal.
Assay [18] relates to CCRF-CEM leukemia.
The subject of assay [19] is MOLT-4 leukemia.
Assay [20] has as its system LOX IMVI melanoma.

Molecules are shown by their SMILES. Where “and” joins values, the source holds several entries; their conditions need not be identical. Equal entries are not always repeated. About 83,000 compounds went through this panel and 20% of them were active in at least one assay; those are over-represented in the sample as a whole.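 Compound tested at a single concentration for 48 hours in 96-well plates; a percent growth value below 10 was scored as active.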 Calls of active or inactive are those of the source.

Take `COc1ccc(C(=O)c2ccc(OC)c(OC)c2OC)cc1`: the growth in [1] was 26.6% (inactive) and 27.2% (inactive); in assay [2] it was 4.69% (active) and 12.7% (inactive); in assay [3], -3.95% (active); in assay [4], 43.6% (inactive) and 41.7% (inactive); in assay [5], 31.3% (inactive) and 26.2% (inactive); in [6] it was 35.5% (inactive) and 32.9% (inactive). The growth in assay [7] was 18.8% (inactive); in assay [8], 40.8% (inactive) and 50.7% (inactive); in assay [9], 45.3% (inactive) and 50.3% (inactive); in assay [10] it was 17.6% (inactive) and 57.5% (inactive); in assay [11] it was 48.1% (inactive) and 39% (inactive); in assay [12], 56.1% (inactive) and 43.4% (inactive). Moreover, the growth in assay [13] was 41.8% (inactive) and 24.1% (inactive); in assay [14], 34.4% (inactive) and 54.2% (inactive); in [15], 42.5% (inactive) and 53.8% (inactive); in assay [16], 14.4% (inactive) and 21% (inactive); in assay [17] it was 4.87% (active) and -9.47% (active); in assay [18], 37.3% (inactive). Besides, the growth in [19] was 41.5% (inactive) and 36.8% (inactive).

As for `O=C(O)c1ccccc1Cc1ccc(F)c2ccccc12`, the growth in assay [1] was 108% (inactive) and 99.4% (inactive); in assay [2], 116% (inactive) and 107% (inactive); in assay [3], 93.6% (inactive) and 77.4% (inactive); in assay [4] it was 101% (inactive) and 104% (inactive); in [5] it was 115% (inactive) and 104% (inactive); in assay [6] it was 120% (inactive) and 90.7% (inactive). Further, the growth in assay [7] was 96.2% (inactive) and 102% (inactive); in [8] it was 101% (inactive) and 106% (inactive); in assay [9], 105% (inactive); in assay [10] it was 101% (inactive) and 119% (inactive); in assay [11] it was 107% (inactive); in assay [12] it was 107% (inactive) and 97.9% (inactive). The growth in assay [13] was 77.7% (inactive) and 89.1% (inactive); in [14], 107% (inactive) and 109% (inactive); in [15], 99.3% (inactive) and 102% (inactive); in [17], 99.3% (inactive) and 97.4% (inactive); in assay [18] it was 98.8% (inactive) and 96.3% (inactive); in assay [19], 93.7% (inactive) and 107% (inactive).

`CCCCC#Cc1c(/C=C(\CCCC)SCC)n(C)c(=O)[nH]c1=O`: the growth in assay [1] is 89.8% (inactive); in assay [2] it was 92.6% (inactive); in assay [3] it was 90.1% (inactive); in [4], 107% (inactive); in [5], 117% (inactive); in assay [6], 94.1% (inactive). Moreover, the growth in assay [7] is 99% (inactive); in assay [8], 90.4% (inactive); in assay [20], 96.6% (inactive); in [10], 67.1% (inactive); in [11] it was 104% (inactive); in assay [12] it was 101% (inactive). In addition, the growth in assay [13] was 90.9% (inactive); in assay [14], 104% (inactive); in assay [15], 101% (inactive); in assay [16] it was 102% (inactive); in assay [17], 72% (inactive); in [18] it was 95% (inactive). Moreover, the growth in [19] was 62.1% (inactive).

`COC(=O)/C=C1/SC(=Nc2ccc([N+](=O)[O-])cc2)N(CCc2c[nH]c3ccccc23)C1=O`: the growth in assay [1] is 29.9% (inactive); in [2], 51.8% (inactive); in assay [3] it was 84.3% (inactive); in assay [4], 69.2% (inactive); in assay [5], 46.9% (inactive); in assay [6], 63.4% (inactive). The growth was 84.9% (inactive) in assay [7]; -9.3% (active) in assay [20]; 76.8% (inactive) in assay [9]; 68.1% (inactive) in assay [10]; 87.2% (inactive) in [11]; 58.8% (inactive) in assay [12]. In addition, the growth in assay [13] was 48.8% (inactive); in [14], 103% (inactive); in [15] it was 64.6% (inactive); in assay [16], 73.1% (inactive); in [17], 78.2% (inactive); in [18], 8.51% (active). In addition, the growth in [19] is -2.1% (active).

Regarding `COc1ccc(CCNC(=O)COc2cc3c(Nc4ccc(F)c(Cl)c4)ncnc3cc2OC)cc1OC`, the growth is 91.2% (inactive) in assay [1]; 95.5% (inactive) in assay [2]; 94.6% (inactive) in [3]; 84.2% (inactive) in assay [4]; 103% (inactive) in assay [5]; 92.1% (inactive) in [6]. For the same compound, the growth in assay [7] is 92.5% (inactive); in assay [20], 90.1% (inactive); in assay [9] it was 98.4% (inactive); in assay [10], 86.9% (inactive); in assay [11], 78.2% (inactive); in assay [12], 85.2% (inactive). Also, the growth in [13] was 46.8% (inactive); in [14] it was 37.4% (inactive); in assay [15], 49% (inactive); in [16], 46.5% (inactive); in assay [17] it was 55.6% (inactive); in assay [18], 100% (inactive). Moreover, the growth in assay [19] was 93.4% (inactive).

On to `Cc1ccc(C(=O)Nc2nc3c(s2)CN(Cc2ccccc2)CC3)cn1`, for which the growth was 49.5% (inactive) in [1]; 59.1% (inactive) in assay [2]; 66.9% (inactive) in assay [3]; 92.3% (inactive) in assay [4]; 92.9% (inactive) in assay [5]; 74.1% (inactive) in assay [6]. Moreover, the growth in assay [7] was 79.3% (inactive); in assay [20] it was 87% (inactive); in assay [9], 94.3% (inactive); in assay [10] it was 93% (inactive); in assay [11] it was 90.4% (inactive); in [12], 89.7% (inactive). The growth is 89.4% (inactive) in assay [14]; 100% (inactive) in assay [15]; 89.9% (inactive) in assay [17]; 85.5% (inactive) in [18]; 95.6% (inactive) in assay [19].

For `COc1cc(Nc2nc3ccccc3cc2C(=O)Nc2ccc(F)c(F)c2)cc(OC)c1OC`, the growth is 13.5% (inactive) in assay [1]; 28.5% (inactive) in assay [2]; 45.4% (inactive) in [3]; 25.3% (inactive) in assay [4]; 19.1% (inactive) in [5]; 10.7% (inactive) in assay [6]. Moreover, the growth in [7] was 13.8% (inactive); in assay [20], 17.6% (inactive); in assay [9] it was 35.7% (inactive); in [10], 48.2% (inactive); in assay [11], 30% (inactive); in assay [12], 12.5% (inactive). For the same compound, the growth in [13] was 21.8% (inactive); in [14], 47.8% (inactive); in assay [15], 5.68% (active); in assay [16] it was 46.5% (inactive); in assay [17], -3.64% (active); in assay [18], 24.7% (inactive). Besides, the growth in [19] was 14.2% (inactive).
